The source of these data is publication PMC7819943, “Rice protein-binding microarrays: a tool to detect cis-acting elements near promoter regions in rice”.

Over roughly 39,000 sequences, “fluorescence intensity (a.u.)” has its median near 4,300; the highest 2% begin near 39,000. This excerpt belongs to a sample that is enriched for the highest values.

For this assay, the target named is T1, OsSMF1 (Oryza sativa, UniProt Q6ZLB0 1-436).
T1 sequence: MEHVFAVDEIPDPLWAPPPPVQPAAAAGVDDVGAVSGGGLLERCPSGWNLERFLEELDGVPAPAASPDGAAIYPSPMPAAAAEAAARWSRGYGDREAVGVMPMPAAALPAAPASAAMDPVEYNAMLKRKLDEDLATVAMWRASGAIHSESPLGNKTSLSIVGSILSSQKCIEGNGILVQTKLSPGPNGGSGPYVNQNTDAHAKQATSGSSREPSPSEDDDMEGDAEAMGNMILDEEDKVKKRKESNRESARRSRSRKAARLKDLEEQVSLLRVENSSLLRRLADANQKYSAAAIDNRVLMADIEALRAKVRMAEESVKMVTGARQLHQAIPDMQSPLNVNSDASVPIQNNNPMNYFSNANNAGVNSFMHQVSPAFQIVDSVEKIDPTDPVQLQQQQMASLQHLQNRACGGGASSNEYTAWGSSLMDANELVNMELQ
Kind of assay: protein-binding microarray (RPBM); PBS, 2% BSA, 51.3 ng/ul salmon testes DNA, 50 uM zinc acetate, 200 nM TF, 25 C, 1 h; high values mean tight binding. The conditions noted are these: protein: recombinant; tags: N-terminal polyhistidine and DsRed monomer fusion (pET32a); chain copies: 2; label: CyDye5-dUTP incorporated in the synthesized complementary strand; 3' TTTTT single-stranded linker to array surface; dsDNA, one strand shown. In outline:
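Ni–NTA purification followed expression in E. coli BL21-CodonPlus of transcription factors fused N-terminally to a polyhistidine tag and DsRed. At 200 nM in PBS with 2% BSA, salmon testes DNA and 50 µM zinc acetate, the protein was incubated for 1 h at 25 °C with a custom Agilent array that had been primer-extended with Cy5-dUTP and blocked with 2% BSA. After washing, the array was read on an Axon 4000B scanner. The binding signal is per-feature fluorescence intensity in arbitrary units.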
“GCAGGGCAGGCTGACAGCTCATCTTCTCAGAGGATCCGATCGGAGTCACCTAGTGCAG”: the binding signal was 5100 fluorescence intensity (a.u.).
With “AGCGTCGCGCCGCGCCACGCCACGCCACGCCACCCCACCACGGAGTCACCTAGTGCAG”, the binding signal is 5830 fluorescence intensity (a.u.).
“TGAGCCACGCACTGAACACGACCGTTCGATCCCCTCAAGGCGGAGTCACCTAGTGCAG”: the binding signal was 3810 fluorescence intensity (a.u.).
Take “ATACCTGATCCTACTTGTCATACACATATTTATCTTATAGCGGAGTCACCTAGTGCAG”: the binding signal was 3620 fluorescence intensity (a.u.).
In the case of “TTTGGTGCGAGCGAAATACCAGGATCTTTATACACATAGCCGGAGTCACCTAGTGCAG”, the binding signal is 58000 fluorescence intensity (a.u.).
With “CGTATATGTATATATACATACTTTATACACATATATATACCGGAGTCACCTAGTGCAG”, the binding signal is 3360 fluorescence intensity (a.u.).
For the sequence “AGACCACATAGAATGGAAGCGTCATCAGTTTCCACGCAATCGGAGTCACCTAGTGCAG”, the binding signal is 6480 fluorescence intensity (a.u.).
As to “CGCGGTCGACCCACCGTCTGCCACGTCAGCTTGCTGCCCACGGAGTCACCTAGTGCAG”, the binding signal was 25600 fluorescence intensity (a.u.).
Under “TTCATGCGCCCACATGACGTAGTGAATTAGTGGACTATGTCGGAGTCACCTAGTGCAG” stands 4570 fluorescence intensity (a.u.); under “TATATTCAATGCTATGTTTAATGAAACTAATTTGGATATTCGGAGTCACCTAGTGCAG”, 65100 fluorescence intensity (a.u.).
Consider “TATATATGGCCTTTGGTCTGCATAGCTGTCCACGTCATCACGGAGTCACCTAGTGCAG”, for which the binding signal was 42200 fluorescence intensity (a.u.).
For “AAATGCTGACTGGACTGCCACGTGTACGCCACGTAGACCACGGAGTCACCTAGTGCAG”, the binding signal was 45400 fluorescence intensity (a.u.).
In the case of “AAGAAGAAGACGACGACGTGGCGAGCCAAGTAGCAGCAAACGGAGTCACCTAGTGCAG”, the binding signal is 3620 fluorescence intensity (a.u.).
On to “GCTGGGTTTTCGAGGAGGCCTGACTGGATCATACTCGACTCGGAGTCACCTAGTGCAG”, for which the binding signal was 3250 fluorescence intensity (a.u.).
“ATGAACTAAACGCACCCTTGTAAGTCTGACACACTGTGGACGGAGTCACCTAGTGCAG”: the binding signal is 3720 fluorescence intensity (a.u.).
In the case of “TCCAAGCCGTCCACTCCCCTCCGATCCAACGGTCCAAACCCGGAGTCACCTAGTGCAG”, the binding signal is 21800 fluorescence intensity (a.u.).
For the sequence “GGTAATGGGAGAGGCTGATGTGGCGTGAAATCTCTTGCGTCGGAGTCACCTAGTGCAG”, the binding signal was 16800 fluorescence intensity (a.u.).
As for “CATTTCCAAATTACATGTATGAATCCAACCAAAACTTTTCCGGAGTCACCTAGTGCAG”, the binding signal is 17200 fluorescence intensity (a.u.).
In the case of “CCGTCTCCACGCACTCGAACGTCACCGACGACCCCGGCAGCGGAGTCACCTAGTGCAG”, the binding signal is 5490 fluorescence intensity (a.u.).
For “CTTGTTTCACCTGTCATACACACGTTACGTCTTAGAGTCCCGGAGTCACCTAGTGCAG”, the binding signal was 5140 fluorescence intensity (a.u.).
Regarding “AAACATCATATCAAATCTTTGGACATAGGTATAGAATATTCGGAGTCACCTAGTGCAG”, the binding signal was 8890 fluorescence intensity (a.u.).
For the sequence “ATTCCTATCATTGGAGTATGTGTGCACGTCATTAGTGCCACGGAGTCACCTAGTGCAG”, the binding signal is 6500 fluorescence intensity (a.u.).
For the sequence “TTTAGTAGTTTGAAAAGCATACGCGCGGAAACCGAGCAAGCGGAGTCACCTAGTGCAG”, the binding signal is 3190 fluorescence intensity (a.u.).
For “TATGTTGAGTTTGAATTTGTATATTTATGAAATGGCATATCGGAGTCACCTAGTGCAG”, the binding signal was 33000 fluorescence intensity (a.u.).
Regarding “CTATATTAATTAATGAATTAGCAATTGGATGTACCAATTTCGGAGTCACCTAGTGCAG”, the binding signal was 41000 fluorescence intensity (a.u.).
Take “GTGGGCCATCTGACAGTGCATACAGGAACTTTCCCCTTCTCGGAGTCACCTAGTGCAG”: the binding signal was 4930 fluorescence intensity (a.u.).
Turning to “TGCTGCCAGAGTCAGTAGGTGCCCTCTTCCACCTGCAGACCGGAGTCACCTAGTGCAG”, the binding signal is 3270 fluorescence intensity (a.u.).
Turning to “CCACGAACAGCTACACGTCTCCTTCTCCTTCTTCGATTTCCGGAGTCACCTAGTGCAG”, the binding signal is 37400 fluorescence intensity (a.u.).
On to “CTCCATCTCGCAGTCGCAGTGCCAGCTAAGGCCTTGTACACGGAGTCACCTAGTGCAG”, for which the binding signal is 3240 fluorescence intensity (a.u.).
Consider “GTTATAAGACGTTTTGATTTTAGTCAAAGTCAAACTATTCCGGAGTCACCTAGTGCAG”, for which the binding signal is 32600 fluorescence intensity (a.u.).
As for “CACGGCATCGGCATCGGCAGCCACGCCTCGCGTGGCACGGCGGAGTCACCTAGTGCAG”, the binding signal was 4720 fluorescence intensity (a.u.).
Consider “CAATTCATCTATAACTAATTTAATAGTCAATTCATACAATCGGAGTCACCTAGTGCAG”, for which the binding signal was 44100 fluorescence intensity (a.u.).
Under “ATTAAGCCCTCAATCGGCACAGGCGAGGAGTTCTCATCACCGGAGTCACCTAGTGCAG” stands 12000 fluorescence intensity (a.u.).
“TTAGCTAGACTACAGCTCTAGTAGAGCTGTAGAGGTAGAGCGGAGTCACCTAGTGCAG”: the binding signal is 44000 fluorescence intensity (a.u.).
To “CACGGGGTGGTCGCGGGTCACAGTGACGGACGGTGCACGGCGGAGTCACCTAGTGCAG” belongs 20200 fluorescence intensity (a.u.).
Consider “GGCCTGTCGTACAAGCCGCTTTGCTTGGGCATACAAGCAACGGAGTCACCTAGTGCAG”, for which the binding signal is 65100 fluorescence intensity (a.u.).
To “GACAGATGTGCTGAGTGCTGACGTGGTTAAACTAACCTCGCGGAGTCACCTAGTGCAG” belongs 16100 fluorescence intensity (a.u.); to “TTGTGGTACGATACTAGTACTACTAGTAGACTAGTAGCAGCGGAGTCACCTAGTGCAG”, 3260 fluorescence intensity (a.u.); to “AAGAAATCTCTTCATAGATCTCCTGATGAAAGAATTTAACCGGAGTCACCTAGTGCAG”, 3730 fluorescence intensity (a.u.).
As to “TTAATAGTATAGTAAGCAATTGTTGTATGAATTGGCTATTCGGAGTCACCTAGTGCAG”, the binding signal is 27200 fluorescence intensity (a.u.).
With “CCCTCAAGGGCTCAAAACACTCAAACAGTTCTACATATATCGGAGTCACCTAGTGCAG”, the binding signal was 57600 fluorescence intensity (a.u.).
For the sequence “ATTCTGTCTCCTTTGCCTGTCGTCACGCTGTCATCACGCTCGGAGTCACCTAGTGCAG”, the binding signal is 4480 fluorescence intensity (a.u.).
“AGCTTCGGAGGCTGTACACGTAATGTGGTCGCTTGTTTGTCGGAGTCACCTAGTGCAG”: the binding signal was 9220 fluorescence intensity (a.u.).
